From PubChem BioAssay AID602195 (The Scripps Research Institute Molecular Screening Center, 2012)
The campaign covered roughly 1,600 compounds. About 430 (27%) were called active. Not all results are given here. A number with no mark means an inactive call. Rule as the data show it: active = inhibition above about 29%; inactive = the rest.

Biological target: Melanocortin receptor 4 (Homo sapiens) (UniProt P32245)
Experiment: MC4R cAMP antagonists, retest, confirmation, cell-based, TR-FRET (AID 602195);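 also: 0% = agonist stimulated wells alone and 100% = agonist stimulated wells plus saturating reference antagonist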
Conditions: MC4R-expressing cells, MTII-stimulated cAMP, at 6.5 µM, hits give high values

Chain of Melanocortin receptor 4 (Homo sapiens) (P32245 whole entry, looked up): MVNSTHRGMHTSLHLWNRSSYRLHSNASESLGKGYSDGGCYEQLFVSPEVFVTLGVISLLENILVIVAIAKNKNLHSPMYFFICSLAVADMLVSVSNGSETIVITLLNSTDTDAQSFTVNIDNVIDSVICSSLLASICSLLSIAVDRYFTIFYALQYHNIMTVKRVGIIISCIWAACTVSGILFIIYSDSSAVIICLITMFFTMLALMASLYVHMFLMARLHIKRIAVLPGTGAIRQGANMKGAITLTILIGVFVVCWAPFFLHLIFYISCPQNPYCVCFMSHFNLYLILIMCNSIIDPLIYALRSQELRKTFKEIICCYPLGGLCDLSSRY

Structure (SMILES)	inhibition
Cc1nnc(N/N=C/C2CC=CCC2)[nH]c1=O (stereo not given)	2.83%
Cc1ccccc1-c1n[nH]c(=S)n1/N=C/c1ccc(-c2ccccc2Br)o1	0.08%
CC(NS(=O)(=O)c1ccc(Br)cc1)C(=O)NCC1CCCO1 (stereo not given)	0.92%
CSc1nnc(NC(=O)c2nc(S(=O)(=O)Cc3ccc(C)cc3)ncc2Cl)s1	48.5% (active)
COc1cccc(OC)c1C(=O)Nc1c(C(=O)N2CCN(c3ccccn3)CC2)oc2ccccc12	-8.35%
Cc1ccc(C(C(=O)NCC2CCCO2)N(C(=O)c2snc(C(N)=O)c2N)c2ccc(C(C)C)cc2)o1 (stereo not given)	10.5%
C#Cc1cc(N2CCN(C(=O)c3ccoc3)CC2)n2nc(-c3cccc(Cl)c3)cc2n1	36.4% (active)
Cc1c(CCC(=O)O)c(=O)oc2cc(OCc3ccc(Br)cc3)ccc12	-0.06%
O=C(Nc1nccs1)c1cc(S(=O)(=O)N2CCOCC2)c(Cl)cc1Cl	38.2% (active)
COc1ccc(-c2nc3n(c(=O)c2C#N)CCS3)c(OC)c1	-26.2%
CCOC(=O)C(C)n1cnc2sc(C)c(C)c2c1=O (stereo not given)	5.44%
CCCC(C(=O)n1nc(C)cc1C)C(NS(=O)(=O)c1ccc(C)cc1)c1ccccc1 (stereo not given)	13.1%
CC(C)Oc1ccc(/C=C(\NC(=O)/C=C/c2ccco2)C(=O)NCCc2nc3ccccc3[nH]2)cc1	-6.84%
COc1ccc(Cl)cc1-c1cc(C(=O)Nc2cc(OC)c(OC)c(OC)c2)[nH]n1	-21.1%
O=S(=O)(NCc1ccco1)c1cnc(Cl)c(Cl)c1	54.2% (active)
Cc1ccc(NC(=O)COC(=O)CNC(=O)c2ccc(Cl)cc2Cl)cc1S(=O)(=O)N1CCOCC1	13.7%
CCOc1ccc(Nc2nc(Cl)nc(N3CCN(c4ccc(OC)cc4)CC3)n2)cc1	33.7% (active)
CCOC(=O)c1cc(C)nc(S(C)(=O)=O)c1C#N	29.6% (active)
Cc1ccc(-c2nnc(CN3CCN(C)CC3)o2)cc1	7.87%
COc1ccc(C(C)C)cc1S(=O)(=O)Nc1ncn[nH]1	5.25%
O=C(NCCc1c[nH]c2ccccc12)c1cccc(Br)c1	3.64%
CC1(C)Cc2ccccc2-c2[nH]c(=S)[nH]c(=O)c21	36.1% (active)
Cc1ccc(S(=O)(=O)N(C)CC(=O)OCC(=O)N2CC(=O)Nc3ccccc32)cc1	16.8%
Cc1ccc(NS(=O)(=O)c2ccc(C)c(NC(=O)COc3ccc4ccccc4c3)c2)c(C)c1	0.85%
COc1ccccc1N(CC(=O)N/N=C(\C)c1ccccc1O)S(=O)(=O)c1ccc(C)cc1	11.1%
